Records with an inconclusive call do not appear. The source made the active and inactive calls. The call rests on the fitted dose curve; in most records, active means well fitted inhibition curve with a large enough effect; inconclusive means small, poorly fitted or top-dose-only effect; inactive means flat fitted curve, though single readings scatter.
What follows are compounds tested on AS120 (assay: qHTS profiling for inhibitors of Plasmodium falciparum proliferation (AID 504749;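 further: 0% = DMSO vehicle and full inhibition = artemisinin control; nearly all actives have a fitted effect of over 60% in size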)). Conditions: P. falciparum in erythrocytes, SYBR Green DNA, 72 h; series mostly up to 28.7 µM; activity, negative = inhibition: at the top concentration.
How it was run: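 Readout was DNA-dye fluorescence from lysed cultures, ex 485/em 535 nm. Parasitized red cells had grown 72 h with compound; data scaled between 0.29 uM artemisinin and DMSO wells and corrected using vehicle-only plates.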

| SMILES | activity, negative = inhibition |
| --- | --- |
| O=C1Nc2ccc(Cl)cc2C(c2ccccc2Cl)=NC1O (centres undefined) | 5.63% (inactive) |
| CCC(C)(C)c1ccc(O)cc1 | 11.3% (inactive) |
| CNC(C)(C)Cc1ccccc1 | 1.63% [at 12.8 µM] (inactive) |
| CCCCC/C=C\C/C=C\C/C=C\C/C=C\CCCC(=O)NCC(=O)O | -10.8% [at 2.67 µM] (inactive) |
| C[C@]12CCC(=O)C=C1CC[C@@H]1[C@@H]2CC[C@]2(C)C(=O)CC[C@@H]12 | -28.6% (inactive) |
| CN1C(=O)CCS(=O)(=O)C1c1ccc(Cl)cc1 (centres undefined) | 5.82% (inactive) |
| CC(C)NC(C)C | 4.42% (inactive) |
| CCC1(c2ccccc2)C(=O)N(COC)C(=O)N(COC)C1=O | 2.84% (inactive) |
| Nc1ccccc1C(=O)O | 8.35% (inactive) |
| C[C@](O)(CS(=O)(=O)c1ccc(F)cc1)C(=O)Nc1ccc(C#N)c(C(F)(F)F)c1 | -14.2% (inactive) |
| O=P1(N(CCCl)CCCl)NCCCO1 (centres undefined) | 7.48% (inactive) |
| O=C(Nc1ccc(Br)cc1)c1cc(Br)cc(Br)c1O | 14.2% (inactive) |
| O=C(O)CCCc1ccc(N(CCCl)CCCl)cc1 | -1.9% (inactive) |
| O=c1oc2ccccc2c(O)c1Cc1c(O)c2ccccc2oc1=O | 12.5% [at 12.8 µM] (inactive) |
| Clc1ccc2c(c1)C(c1ccccc1)=NCc1nncn1-2 | 7.82% (inactive) |
| CN1C(=O)COc2c(C(=O)NC3CN4CCC3CC4)cc(Cl)cc21 (centres undefined) | 2.13% (inactive) |
| COP(=S)(OC)Oc1ccc(S(=O)(=O)N(C)C)cc1 | 4.55% (inactive) |
| CC(C)c1cccc(C(C)C)c1O | 4.24% (inactive) |
| Nc1nc(N)nc(NC2CC2)n1 | 1.07% (inactive) |

From PubChem BioAssay (NCATS)
